Source: PubChem BioAssay AID489008 (National Center for Advancing Translational Sciences (NCATS), 2010)
Records with an inconclusive call do not appear. Calls of active or inactive are those of the source. Calls follow the shape of the dose curve; as a rule, active = well fitted inhibition curve with a large enough effect; inconclusive = small, poorly fitted or top-dose-only effect; inactive = flat fitted curve, though single readings scatter.

What follows are compounds tested against Ferritin light chain (Equus caballus) (UniProt P02791) (assay: Confirmation Assay for Identification of Novel General Anesthetics). Details: apoferritin 1-aminoanthracene fluorescence displacement.
In short: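 Horse apoferritin (10 uM) pre-loaded with 1-AMA (50% saturated, PBS) exposed to compounds 10 min at room temperature; loss of 1-AMA fluorescence (380/535 nm) scaled between free and bound ligand, curves fitted with Hill equation.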
Also: nearly all actives have a fitted effect of over 40% in size.
Potency is read from the fitted curve at half-maximal effect.

Ferritin light chain (Equus caballus), sequence (P02791 2-175 limits assumed): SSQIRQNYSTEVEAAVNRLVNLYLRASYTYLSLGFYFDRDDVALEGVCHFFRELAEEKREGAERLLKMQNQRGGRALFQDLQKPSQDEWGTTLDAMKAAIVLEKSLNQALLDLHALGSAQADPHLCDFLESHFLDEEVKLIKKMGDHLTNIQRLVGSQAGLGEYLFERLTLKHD

Potency, active:
Nn1cnc2sc3c(c2c1=O)CCC3 31.6 µM
Cc1ccc(NC(=O)COC(=O)CSC(=S)N2CCOCC2)cc1 15.8 µM
Cc1ccc(CN=C2Nc3ccccc3CS2)cc1 14.1 µM
CC1CCCN(C(=O)Nc2ccc(Br)cc2Cl)C1 (centres undefined) 28.2 µM
Cc1cc(C)cc(C(=O)N2CCCCCC2)c1 20 µM
O=C1CC(C2CCCO2)C(=O)N1c1cccc(Cl)c1 (centres undefined) 14.1 µM
CC1(C)CC(=O)c2c(noc2-c2ccccc2)C1 17.8 µM
CCCNC(=O)OCCC12CC3CC(CC(C3)C1)C2 7.08 µM
Nc1nc(Cl)cc(NCCc2ccc(O)cc2)n1 14.1 µM
O=C(CCc1ccccc1)Nc1cc(Cl)ccc1O 6.31 µM
CCC1CCCCN1S(=O)(=O)Cc1ccccc1Cl (centres undefined) 15.8 µM
CCN(CC)c1cccc(OC2=NS(=O)(=O)c3ccccc32)c1 17.8 µM
Cc1ncsc1CCOC(=O)C12CC3CC(CC(C3)C1)C2 15.8 µM
Cc1ccc(NS(=O)(=O)N2CCOCC2)cc1Cl 12.6 µM
Oc1ccc(C(=S)N2CCCCCC2)cc1 14.1 µM
Cc1ccc(CNC(=O)CN2N=C(c3ccccc3)CCC2=O)cc1 5.19 µM
Cc1cc(C)n2nc(CC(=O)NC3CCCC(C)C3C)nc2n1 (centres undefined) 15.8 µM
CC(C)c1ccccc1OCC(=O)N1CCCCCCC1 11.2 µM
Cc1cc(NS(=O)(=O)N(C)C)ccc1C(C)C 20 µM
